This is a sample that favours compounds with a hit; in the whole collection about 1.8% have one here.
Mcl1 Noxa PPI = Mcl-1/Noxa interaction inhibition | inhibition, % at 21.7 µM | AID 1022 | hit rate 1.5% among 220,000 | TR-FRET Mcl-1/Noxa peptide binding, 2 h | Q07820;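 active = compounds that cut the protein-peptide binding signal by more than 50% relative to plate controls in a single-dose test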;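 also: His-tagged Mcl-1 with rhodamine Noxa BH3 peptide and terbium anti-His antibody; 0% = Mcl-1 plus Noxa peptide wells and 100% = peptide-only wells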
TLR9-MyD88 inh = blocks human TLR9 binding to MyD88; CHO BLA complementation TLR9-MyD88, CCF4 FRET ratio; inhibition, % at 4.98 µM; hit rate 0.21% among 340,000;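 active = inhibition above the mean over all tested compounds plus 3 SD, cut at about 21% in these data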;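 also: 0% = DMSO only wells and 100% = clavulanate BLA inhibitor control wells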
TLR4-MyD88 BLA = inhibitors of human TLR4-MyD88 binding. O00206+Q99836. inhibition, % at 8.4 µM. HeLa CL3-4 TLR4/MyD88 BLA complementation, FRET ratio. hit rate 0.18% among 200,000. AID 861; in the data active = inhibition above about 25%;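 also: 0% = vehicle and 100% = reference inhibitor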
Mcl1-Bid inh = Mcl-1/Bid interaction inhibition | Q07820 | TR-FRET Mcl-1/Bid-Dy647 peptide binding, 1536-well | inhibition, % at 21.7 µM | hit rate 0.97% among 220,000 | AID 1021;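 active = compounds that cut the binding signal by more than half at the single screening dose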;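 also: His-tagged Mcl-1 with europium anti-His antibody binding Bid BH3 peptide; 0% = Mcl-1 plus peptide wells and 100% = peptide-only wells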
Bim-Mcl-1 = human Bim-Mcl-1 interaction inhibition | Bead-based flow cytometry, Bim peptide-Mcl-1 binding | inhibition, % at 10 µM | hit rate 0.1% among 190,000 | AID 1009; in the data active = inhibition above about 40%;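 also: 0% = no compound tracer wells and 100% = peptide blocker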
NOD2-RIPK2 inh = blocks binding of human NOD2 to RIPK2; O43353; CHO BLA complementation NOD2-RIPK2, CCF4 ratio; inhibition, % at 4.98 µM; AID 624267; hit rate 0.38% among 360,000; in the data active = inhibition above about 21%;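 also: 0% = vehicle only and 100% = reference blocker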
Target sequence (O43353 whole entry, looked up): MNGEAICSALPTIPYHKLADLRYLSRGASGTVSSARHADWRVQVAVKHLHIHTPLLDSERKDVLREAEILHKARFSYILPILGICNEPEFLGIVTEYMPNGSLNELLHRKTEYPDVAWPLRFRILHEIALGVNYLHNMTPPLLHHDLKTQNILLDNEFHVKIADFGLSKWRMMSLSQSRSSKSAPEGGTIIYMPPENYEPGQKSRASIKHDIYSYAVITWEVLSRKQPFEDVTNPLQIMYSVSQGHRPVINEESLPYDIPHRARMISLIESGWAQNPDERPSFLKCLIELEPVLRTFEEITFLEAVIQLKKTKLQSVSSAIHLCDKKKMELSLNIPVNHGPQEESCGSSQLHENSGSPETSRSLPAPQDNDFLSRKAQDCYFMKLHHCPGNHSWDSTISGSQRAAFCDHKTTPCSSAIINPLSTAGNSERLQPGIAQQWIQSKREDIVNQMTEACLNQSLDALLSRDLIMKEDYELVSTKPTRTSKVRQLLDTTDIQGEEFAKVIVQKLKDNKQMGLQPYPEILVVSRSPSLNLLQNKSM
TLR4-MyD88 conf = confirmation of human TLR4-MyD88 binding inhibitors. inhibition, % at 8.4 µM. shares compounds with TLR4-MyD88 BLA. hit rate 50% among 350. HeLa CL3-4 BLA complementation, CCF4 FRET ratio. AID 941;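 active = mean inhibition across three repeat runs above about 25% carried over from the earlier screen, limit read from the data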;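 also: plate controls were DMSO only for no effect and clavulanic acid blocking BLA at full dose for full effect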
BLA inh HeLa = inhibits beta-lactamase activity, counter-screen to TLR4-MyD88 binding inhibitors. shares compounds with TLR4-MyD88 BLA. HeLa BLA reporter, CCF4 FRET ratio. inhibition, % at 8.4 µM. hit rate 63% among 350. AID 1237;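 active = mean inhibition over three repeats above about 26% taken from the earlier screen, limit read from the data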;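 also: HeLa cells stably expressing beta-lactamase reporter as counterscreen for TLR4-MyD88 inhibitors; 0% = DMSO and 100% = clavulanic acid full inhibition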
* marks the source's active call; other numbers are inactive results.

What do the screens show for `O=C(CN1C(=O)/C(=C2\SC(=S)N(C3CCS(=O)(=O)C3)C2=O)c2ccccc21)Nc1ccccc1` (stereo not drawn)?
Mcl1 Noxa PPI: 121*; TLR9-MyD88 inh: -6; TLR4-MyD88 BLA: 3; Mcl1-Bid inh: 99*; Bim-Mcl-1: -3; NOD2-RIPK2 inh: -3

Results for Nc1nc(COC(=O)c2ccco2)nc(Nc2ccccc2)n1 ?
TLR9-MyD88 inh: 4; NOD2-RIPK2 inh: -25

Results for CCOC(=O)c1c(C)[nH]c(C2=NNC(=NC3CC3)SC2)c1C ?
Mcl1 Noxa PPI: 64*; TLR9-MyD88 inh: 11; TLR4-MyD88 BLA: 19; Mcl1-Bid inh: -33; Bim-Mcl-1: 0; NOD2-RIPK2 inh: -1

How did Cc1cccc(N2C(=O)/C(=C\c3ccc(C(=O)O)cc3)c3ccccc3C2=O)c1 do in these assays?
Mcl1 Noxa PPI: 10; TLR9-MyD88 inh: 19; TLR4-MyD88 BLA: 45*; Mcl1-Bid inh: -26; Bim-Mcl-1: -1; NOD2-RIPK2 inh: 4; TLR4-MyD88 conf: 32*; BLA inh HeLa: 35*

How did COc1ccc(C2C=C(c3cccs3)Nc3nc(CCCO)nn32)cc1 (stereo not drawn) do in these assays?
Mcl1 Noxa PPI: -12; TLR4-MyD88 BLA: 32*; Mcl1-Bid inh: -108; Bim-Mcl-1: -2; TLR4-MyD88 conf: 33*; BLA inh HeLa: 56*

How did O=C(CS(=O)(=O)c1ccccc1)Nc1cccnc1 do in these assays?
Mcl1 Noxa PPI: -6; TLR9-MyD88 inh: 10; TLR4-MyD88 BLA: 7; Mcl1-Bid inh: -7; Bim-Mcl-1: 3; NOD2-RIPK2 inh: 10

What do the screens show for `CCCC(=O)OCCNc1cc(SCc2ccco2)c2nonc2c1[N+](=O)[O-]`?
Mcl1 Noxa PPI: 32; TLR9-MyD88 inh: 6; TLR4-MyD88 BLA: 1; Mcl1-Bid inh: -31; Bim-Mcl-1: 2; NOD2-RIPK2 inh: 1

What do the screens show for `N=C1/C(=C\c2coc3ccccc3c2=O)C(=O)N=C2SC(c3ccncc3)=NN12`?
Mcl1 Noxa PPI: 61*; TLR9-MyD88 inh: 4; Mcl1-Bid inh: -159; NOD2-RIPK2 inh: 3

Results for S=c1ncc2[nH]c(=S)[nH]c2[nH]1 ?
TLR9-MyD88 inh: -7; NOD2-RIPK2 inh: -11

Results for O=C(Nc1nc2n(n1)C(c1ccccc1)C=C(c1ccccc1)N2)c1ccco1 (stereo not drawn) ?
Mcl1 Noxa PPI: 12; TLR9-MyD88 inh: -5; TLR4-MyD88 BLA: 6; Mcl1-Bid inh: -49; Bim-Mcl-1: -5; NOD2-RIPK2 inh: -1

Results for Oc1cc2ccccc2cc1-c1n[nH]c(=S)o1 ?
Mcl1 Noxa PPI: 50; TLR9-MyD88 inh: -2; TLR4-MyD88 BLA: 0; Mcl1-Bid inh: 57*; Bim-Mcl-1: 10; NOD2-RIPK2 inh: -11

Results for Cc1cccc(NC(=O)CN2C(=O)N/C(=C/c3cc(C)n(-c4ccncc4)c3C)C2=O)c1 ?
Mcl1 Noxa PPI: 37; TLR9-MyD88 inh: 7; TLR4-MyD88 BLA: 6; Mcl1-Bid inh: 81*; Bim-Mcl-1: -3; NOD2-RIPK2 inh: -7

What do the screens show for `CCOC(=O)c1ccc(NC(=O)CSCCC(=O)O)cc1`?
Mcl1 Noxa PPI: -8; TLR9-MyD88 inh: 3; TLR4-MyD88 BLA: -4; Mcl1-Bid inh: 0; Bim-Mcl-1: 68*; NOD2-RIPK2 inh: 5

What do the screens show for `C[C@@H]1CN([C@@H](C)CO)C(=O)c2cc(Br)cnc2O[C@H]1CN(C)Cc1cccc(C(=O)O)c1`?
TLR9-MyD88 inh: 5; NOD2-RIPK2 inh: 0

How did CCN(CC(=O)NCc1ccc(Cl)cc1)C(=O)COc1ccc(Cl)cc1Br do in these assays?
TLR9-MyD88 inh: -5; NOD2-RIPK2 inh: -8

How did COc1ccc(N2CCN(C(=O)c3cc(=O)c4cc(C)c(C)cc4o3)CC2)cc1 do in these assays?
TLR9-MyD88 inh: -13; NOD2-RIPK2 inh: -8

Assay outcomes as filed in PubChem.
